Out of some 5,500 compounds screened, about 2,000 (36%) were called active. Roughly 18% stayed inconclusive and do not appear here. Rule as the data show it: active = normalized growth mostly below about 0.91 (no sharp cut-off); inconclusive = no clear call, values can overlap the other calls; inactive = mostly above about 0.92. Some of the results follow.
Experiment: chemical genetic growth profiling, strain panel (AID 1159580);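 also: tested at 20 µM; growth read once vehicle control cultures reached saturation at 30 °C; 1 = growth at the plate median or of vehicle wells; lower values mean less growth of the strain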
Conditions: growth OD
[1] = S. cerevisiae deletion strains, locus YAL013W, strain DEP1, active compounds read low
[2] = S. cerevisiae deletion strains, locus YBR229C, strain ROT2, active compounds read low
[3] = S. cerevisiae deletion strains, locus YDL101C, strain DUN1, active compounds read low
[4] = S. cerevisiae deletion strains, locus YDR150W, strain NUM1, active compounds read low
[5] = S. cerevisiae deletion strains, locus YEL061C, strain CIN8, active compounds read low
[6] = S. cerevisiae deletion strains, locus YGR078C, strain PAC10, active compounds read low
[7] = S. cerevisiae deletion strains, locus YHR030C, strain SLT2, active compounds read low
[8] = S. cerevisiae deletion strains, locus YHR087W, strain rtc3, active compounds read low
[9] = S. cerevisiae deletion strains, locus YJR043C, strain POL32, active compounds read low
[10] = S. cerevisiae deletion strains, locus YJR075W, strain HOC1, active compounds read low
[11] = S. cerevisiae deletion strains, locus YLR039C, strain RIC1, active compounds read low
[12] = S. cerevisiae deletion strains, locus YLR058C, strain SHM2 (second series), active compounds read low
[13] = S. cerevisiae deletion strains, locus YLR085C, strain ARP6, active compounds read low
[14] = S. cerevisiae deletion strains, locus YLR262C, strain YPT6, active compounds read low
[15] = S. cerevisiae deletion strains, locus YML094W, strain GIM5, active compounds read low
[16] = S. cerevisiae deletion strains, locus YMR219W, strain ESC1, active compounds read low
[17] = S. cerevisiae deletion strains, locus YMR263W, strain SAP30, active compounds read low
[18] = S. cerevisiae deletion strains, locus YNL153C, strain GIM3, active compounds read low
[19] = S. cerevisiae deletion strains, locus YNL298W, strain CLA4 (second series), active compounds read low
[20] = S. cerevisiae deletion strains, locus YNL322C, strain KRE1, active compounds read low
[21] = S. cerevisiae deletion strains, locus YNR030W, strain Alg12, active compounds read low
[22] = S. cerevisiae deletion strains, locus YPL055C, strain LGE1, active compounds read low
[23] = S. cerevisiae deletion strains, locus YPL241C, strain CIN2, active compounds read low
[24] = S. cerevisiae deletion strains, locus YPR135W, strain CTF4, active compounds read low

Measured: normalized growth

c1ccc(-c2nc(-c3cccs3)cs2)cc1
active: [1] 0.916 | [2] 0.877 | S. cerevisiae deletion strains, locus YCL061C, strain MRC1, active compounds read low 0.895 | [5] 0.838 | [6] 0.88 | [7] 0.166 | [8] 0.744 | [10] 0.707 | [11] 0.273 | [12] 0.859 | [13] 0.408 | [14] 0.274 | [15] 0.866 | [16] 0.919 | [19] 0.714 | [20] 0.914 | [21] 0.693 | [22] 0.768 | [23] 0.813 | [24] 0.341
inactive: [3] 0.988 | [4] 0.939 | [9] 0.973 | [17] 0.931 | [18] 0.983

OC(c1ccccc1)(c1ccccc1)c1ccncc1
inactive: [1] 1.05 | [2] 1 | [3] 1 | [4] 1.01 | [5] 0.991 | [6] 1.02 | S. cerevisiae deletion strains, locus YGR229C, strain SMI1, active compounds read low 0.997 | [7] 1.03 | [8] 1.02 | [9] 1.01 | [10] 0.984 | S. cerevisiae deletion strains, locus YKL190W, strain CNB1, active compounds read low 0.996 | [11] 1.03 | [12] 0.996 | [13] 1.19 | [14] 0.997 | [15] 1.04 | [16] 0.999 | [17] 1.03 | S. cerevisiae deletion strains, locus YNL128W, strain TEP1, active compounds read low 0.999 | [18] 1.02 | [19] 1.01 | [20] 1 | [21] 1.03 | [22] 1.09 | [23] 1.1 | [24] 1.14 | S. cerevisiae strains, strain wild type, active compounds read low 1.01

Brc1ccc(-c2csc(-c3ccncc3)n2)cc1
active: [3] 0.888 | S. cerevisiae deletion strains, locus YDR052C, strain DBF4, active compounds read low 0.892 | S. cerevisiae deletion strains, locus YDR054C, strain cdc34, active compounds read low 0.862 | S. cerevisiae deletion strains, locus YDR226W, strain ADK1, active compounds read low 0.895 | S. cerevisiae deletion strains, locus YER133W, strain GLC7, active compounds read low 0.683 | S. cerevisiae deletion strains, locus YFL009W, strain cdc4, active compounds read low 0.878 | S. cerevisiae deletion strains, locus YGR040W, strain KSS1, active compounds read low 0.59 | S. cerevisiae deletion strains, locus YGR052W, strain FMP48, active compounds read low 0.41 | S. cerevisiae deletion strains, locus YGR092W, strain DBF2, active compounds read low 0.443 | [7] 0.312 | S. cerevisiae deletion strains, locus YJL095W, strain BCK1, active compounds read low 0.149 | S. cerevisiae deletion strains, locus YJR066W, strain TOR1, active compounds read low 0.24 | S. cerevisiae deletion strains, locus YKL203C, strain TOR2, active compounds read low 0.221 | S. cerevisiae deletion strains, locus YLR113W, strain HOG1, active compounds read low 0.315 | S. cerevisiae deletion strains, locus YNL183C, strain NPR1, active compounds read low 0.257 | S. cerevisiae deletion strains, locus YNL207W, strain RIO2, active compounds read low 0.839 | S. cerevisiae deletion strains, locus YOR119C, strain RIO1, active compounds read low 0.306 | S. cerevisiae deletion strains, locus YOR231W, strain MKK1, active compounds read low 0.488 | S. cerevisiae deletion strains, locus YPL153C, strain RAD53, active compounds read low 0.609 | S. cerevisiae deletion strains, locus YPL204W, strain HRR25, active compounds read low 0.64 | S. cerevisiae deletion strains, locus YPL256C, strain CLN2, active compounds read low 0.578 | S. cerevisiae deletion strains, strain NNK1, active compounds read low 0.875
inactive: S. cerevisiae deletion strains, locus YAR019C, strain CDC15, active compounds read low 0.909 | S. cerevisiae deletion strains, locus YBL105C, strain PKC1, active compounds read low 0.943 | S. cerevisiae deletion strains, locus YBR135W, strain CKS1, active compounds read low 0.904 | S. cerevisiae deletion strains, locus YBR136W, strain MEC1, active compounds read low 0.916 | S. cerevisiae deletion strains, locus YBR160W, strain CDC28, active compounds read low 0.904 | S. cerevisiae deletion strains, locus YDL017W, strain CDC7, active compounds read low 0.923 | S. cerevisiae deletion strains, locus YDL028C, strain MPS1, active compounds read low 0.92 | S. cerevisiae deletion strains, locus YDL108W, strain KIN28, active compounds read low 0.932 | S. cerevisiae deletion strains, locus YDL132W, strain cdc53, active compounds read low 0.94 | S. cerevisiae deletion strains, locus YDL214C, strain PRR2, active compounds read low 0.848 | S. cerevisiae deletion strains, locus YDR477W, strain SNF1, active compounds read low 0.705 | S. cerevisiae deletion strains, locus YER123W, strain YCK3, active compounds read low 0.703 | S. cerevisiae deletion strains, locus YFL029C, strain CAK1, active compounds read low 0.911 | S. cerevisiae deletion strains, locus YFR003C, strain YPI1, active compounds read low 0.942 | S. cerevisiae deletion strains, locus YFR019W, strain FAB1, active compounds read low 0.874 | S. cerevisiae deletion strains, locus YFR028C, strain CDC14, active compounds read low 0.895 | S. cerevisiae deletion strains, locus YHR079C, strain IRE1, active compounds read low 0.632 | S. cerevisiae deletion strains, locus YHR082C, strain KSP1, active compounds read low 0.635 | S. cerevisiae deletion strains, locus YHR205W, strain SCH9, active compounds read low 0.622 | S. cerevisiae deletion strains, locus YIL147C, strain SLN1, active compounds read low 0.919 | S. cerevisiae deletion strains, locus YJL128C, strain PBS2, active compounds read low 0.958 | S. cerevisiae deletion strains, locus YJL157C, strain FAR1, active compounds read low 0.847 | S. cerevisiae deletion strains, locus YJR016C, strain ILV3, active compounds read low 0.914 | S. cerevisiae deletion strains, locus YJR066W, strain TOR1 (second series), active compounds read low 0.797 | S. cerevisiae deletion strains, locus YKL048C, strain ELM1, active compounds read low 0.889 | S. cerevisiae deletion strains, locus YKL067W, strain YNK1, active compounds read low 0.856 | S. cerevisiae deletion strains, locus YKL101W, strain HSL1, active compounds read low 0.889 | S. cerevisiae deletion strains, locus YKL193C, strain SDS22, active compounds read low 0.891 | S. cerevisiae deletion strains, locus YLR133W, strain CKI1, active compounds read low 0.844 | S. cerevisiae deletion strains, locus YLR403W, strain SFP1, active compounds read low 0.689 | S. cerevisiae deletion strains, locus YML070W, strain DAK1, active compounds read low 0.77 | S. cerevisiae deletion strains, locus YMR001C, strain CDC5, active compounds read low 0.901 | S. cerevisiae deletion strains, locus YMR205C, strain PFK2 (second series), active compounds read low 0.854 | S. cerevisiae deletion strains, locus YMR277W, strain FCP1, active compounds read low 0.892 | S. cerevisiae deletion strains, locus YNL006W, strain LST8, active compounds read low 0.939 | S. cerevisiae deletion strains, locus YNL020C, strain ARK1, active compounds read low 0.868 | S. cerevisiae deletion strains, locus YNL161W, strain CBK1, active compounds read low 0.908 | S. cerevisiae deletion strains, locus YNL222W, strain SSU72, active compounds read low 0.938 | S. cerevisiae deletion strains, locus YNL307C, strain MCK1 (second series), active compounds read low 0.847 | S. cerevisiae deletion strains, locus YOL078W, strain AVO1, active compounds read low 0.898 | S. cerevisiae deletion strains, locus YOL136C, strain PFK27, active compounds read low 0.846 | S. cerevisiae deletion strains, locus YOR061W, strain CKA2, active compounds read low 0.925 | S. cerevisiae deletion strains, locus YOR329C, strain SCD5, active compounds read low 0.933 | S. cerevisiae deletion strains, locus YPL031C, strain PHO85, active compounds read low 0.687 | S. cerevisiae deletion strains, locus YPL209C, strain IPL1, active compounds read low 0.919 | S. cerevisiae deletion strains, locus YPR025C, strain CCL1, active compounds read low 0.92 | S. cerevisiae deletion strains, locus YPR106W, strain ISR1, active compounds read low 0.919 | S. cerevisiae deletion strains, locus YPR111W, strain DBF20, active compounds read low 0.902 | S. cerevisiae deletion strains, strain TSCII, active compounds read low 0.88
